Bioassay records from PubChem.
This is a sample that favours compounds with a hit; in the whole collection about 7.9% have one here.
HT1080 IDH1KD tx: qHTS for induction of synthetic lethality in tumor cells producing 2HG: qHTS for the HT-1080-IDH1KD cell line. hit rate 2% among 360,000. AID 686971, 2013. Potency, µM (series often up to 46.1 µM), usual class: cytotoxic. HT-1080 IDH1 knockdown viability, ATP luminescence, 48 h
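IDH1KD HT-1080 cells, 750/well, RPMI + 5% FBS; compound pinned after 2 h settling; 48 h, 37 °C; CellTiter-Glo luminescence; % activity normalised to DMSO and no-cell wells; curves fitted, classed by r2 and efficacy.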
MCF10A rerep: A quantitative high throughput screen for small molecules that induce DNA re-replication in MCF 10a normal breast cells; MCF 10A DNA re-replication, Hoechst nuclear intensity, 48 h; Potency, µM (doses to about 46.1 µM), usual class: activators; hit rate 2.9% among 350,000; AID 624296, 2012; also: nearly all actives have a fitted effect of over 50% in size
KB-3-1 cytotox: qHTS assay for MDR1-selective chemotherapeutics: Primary screen using the parental adenocarcinoma cell KB-3-1 | AID 1347075, 2019 | hit rate 1.4% among 400,000 | KB-3-1 viability, CellTiter-Glo ATP luminescence, 72 h | Potency, µM (highest dose often 46.1 µM), usual class: cytotoxic; also: nearly all actives have a fitted effect of over 60% in size
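KB-3-1 parental drug-naive adenocarcinoma cells in DMEM/10% FBS, incubated 72 h at 37 C with pin-transferred compounds across a concentration series. Viability by CellTiter-Glo luminescence; concentration-response curves fitted after normalization.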
SW480 rerep: A quantitative high throughput screen for small molecules that induce DNA re-replication in SW480 colon adenocarcinoma cells | SW480 DNA re-replication, Hoechst DNA content imaging, 48 h | Potency, µM (highest dose often 46.1 µM), hits mostly activators | hit rate 1.8% among 340,000; also: nearly all actives have a fitted effect of over 55% in size
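250 cells/well; 23 nL cpd via pin tool; 48 hr, 37 C, 5% CO2; Hoechst 40 min; imager read of total nuclear intensity, ex 405/em 500-530 nm.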
KB-V1 MDR tox: qHTS assay for MDR1-selective chemotherapeutics: Primary screen using the drug-selected MDR subline cells KB-V1 | KB-V1 MDR cells viability, CellTiter-Glo, 72 h | Potency, µM (highest dose often 46.1 µM), usual class: cytotoxic | hit rate 3.4% among 400,000; also: nearly all actives have a fitted effect of over 60% in size
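Readout: CellTiter-Glo luminescence, 10 min after addition. Cells: KB-V1 MDR subline, 72 h at 37 degrees C with compound. Analysis: corrected, normalized data fitted to concentration-effect curves.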
HT1080NT lethal: qHTS for induction of synthetic lethality in tumor cells producing 2HG: qHTS for the HT-1080-NT fibrosarcoma cell line | hit rate 1.6% among 360,000 | HT-1080-NT fibrosarcoma viability, CellTiter-Glo ATP luminescence, 48 h | Potency, µM (titrated, usually from 46.1 µM), actives largely listed as cytotoxic;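 also: NT is the 2HG producing partner of a matched IDH1 knockdown line; nearly all actives have a fitted effect of over 55% in size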
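HT-1080-NT; 750 cells/well; 5% FBS RPMI; 48 h compound, 37 degrees C; CellTiter-Glo luminescence; curve fitting and curve-class assignment.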
Large screens that a line does not name were inactive. Calls follow the shape of the dose curve; as a rule, active = well fitted curve in the direction sought with a large enough effect; inconclusive = small, poorly fitted or top-dose-only effect, or another doubt; inactive = no such curve, though single readings can be large; an effect the other way counts as inactive or inconclusive.

Cc1ccc(S(=O)(=O)CC(=O)Nc2nc(-c3ccccc3)cs2)cc1	KB-V1 MDR tox 18µM
COCCN1C=C(C(=O)OC)C(c2ccccc2Cl)C(C(=O)OC)=C1	MCF10A rerep 13µM, SW480 rerep 20.6µM
COC(=O)c1ccc2nc(C)cc(Nc3ccc(O)cc3)c2c1	KB-V1 MDR tox inconclusive (no result: HT1080 IDH1KD tx, MCF10A rerep, SW480 rerep, HT1080NT lethal)
CC(=O)Oc1ccc(/C=c2\sc3ncnn3c2=O)cc1	none
COc1ccc(NC(=O)CSc2nc(C)cs2)c([N+](=O)[O-])c1	KB-V1 MDR tox 23µM
CC1CCCN(CC(=O)Nc2ccc(S(=O)(=O)N3CCCCC3)cc2)C1 (stereo unspecified)	SW480 rerep inconclusive
COc1ccc(NC(=O)c2ccc(Br)c(S(=O)(=O)N3CCOCC3)c2)cc1	KB-3-1 cytotox inconclusive, KB-V1 MDR tox 20.6µM
OCC1OC([S-])[C@H](O)C(O)C1O.[Au+] (stereo partly specified)	MCF10A rerep 29.9µM (no result: HT1080 IDH1KD tx, KB-3-1 cytotox, KB-V1 MDR tox, HT1080NT lethal)
O=[N+]([O-])c1cc2ncccc2c2ncccc12	KB-3-1 cytotox inconclusive, KB-V1 MDR tox inconclusive, HT1080NT lethal inconclusive (no result: MCF10A rerep, SW480 rerep)
COc1ccc(C(=O)CCN2CCCCCC2)cc1	HT1080 IDH1KD tx 10µM, MCF10A rerep inconclusive, KB-3-1 cytotox inconclusive, SW480 rerep inconclusive, KB-V1 MDR tox inconclusive, HT1080NT lethal inconclusive
Cc1cc(C)n2nc(SCc3nnc(SCCCCl)o3)nc2n1	MCF10A rerep inconclusive, KB-V1 MDR tox inconclusive
CCCNC(=O)c1c2c(nc3ccccc13)C(=O)N(C1CCCCC1)C2	none (no result: HT1080 IDH1KD tx, MCF10A rerep, SW480 rerep, HT1080NT lethal)
Cc1cc(Nc2ccccc2)nc(NCc2ccccc2)n1	HT1080 IDH1KD tx 23.1µM, MCF10A rerep 16.4µM, KB-3-1 cytotox 20.6µM, SW480 rerep inconclusive, KB-V1 MDR tox 10.3µM, HT1080NT lethal inconclusive
Cc1ccc(N2CC(C(=O)OCC(=O)Nc3ccccc3F)CC2=O)cc1 (stereo unspecified)	SW480 rerep inconclusive
O=C(c1ccccc1)c1cc([N+](=O)[O-])ccc1N1CCOCC1	HT1080 IDH1KD tx 0.73µM, MCF10A rerep inconclusive, KB-3-1 cytotox 1.2µM, SW480 rerep inconclusive, KB-V1 MDR tox 1.2µM, HT1080NT lethal 1µM
O=C(c1ccccc1Cl)N1CCC(c2nc3ccccc3s2)CC1	KB-V1 MDR tox 13µM (no result: HT1080 IDH1KD tx, MCF10A rerep, SW480 rerep, HT1080NT lethal)
CCN(C(=O)CSc1nc2scc(-c3ccccc3)c2c(=O)n1C)C1CCS(=O)(=O)C1 (stereo unspecified)	none
CC(SC#N)C(=O)C12CC3CC(CC(C3)C1)C2 (stereo unspecified)	HT1080 IDH1KD tx 16µM, MCF10A rerep 18µM, KB-3-1 cytotox 21µM, SW480 rerep inconclusive, HT1080NT lethal inconclusive
CCOC(=O)c1ccc(NC(=O)c2cccc(S(=O)(=O)N3CCOCC3)c2)cc1	KB-V1 MDR tox 23µM
CCCC(=O)N1CCC1(C)C(=O)NS(=O)(=O)c1cccc(F)c1 (stereo unspecified)	none (no result: MCF10A rerep, SW480 rerep)
Cn1nc(-c2ccccc2)c(CSc2ccccc2)c1Cl	MCF10A rerep 13µM, SW480 rerep inconclusive
Cc1cc(C)cc(N(CC(=O)NC(C)(C)C)C(=O)CCC(=O)Nc2ccccn2)c1	none
COc1ccc(C2=Nc3ccc(C)cc3NC(c3ccc(Cl)cc3)=N2)cc1	none (no result: HT1080 IDH1KD tx, MCF10A rerep, SW480 rerep, HT1080NT lethal)
CN(Cc1nc2ccccc2c(=O)[nH]1)C(=O)COc1ccccc1Cc1ccccc1	HT1080 IDH1KD tx inconclusive, MCF10A rerep 21µM
COc1ccccc1N(C(=O)CCl)c1cn(C(C)=O)c2ccccc12	HT1080 IDH1KD tx 7.3µM, MCF10A rerep inconclusive, KB-3-1 cytotox inconclusive, SW480 rerep inconclusive, KB-V1 MDR tox 15µM, HT1080NT lethal 1.5µM
O=C(C1=NNCC1c1ccccc1)C1CO1 (stereo unspecified)	MCF10A rerep 23µM, SW480 rerep 16µM
Cc1ccc(C(=O)NCCSCc2ccccc2)cc1[N+](=O)[O-]	MCF10A rerep inconclusive, KB-V1 MDR tox 21µM
CC(=O)OCC1(C)CN(c2ccccc2)NC1=O (stereo unspecified)	HT1080 IDH1KD tx 23µM, HT1080NT lethal inconclusive
CC(=O)Oc1ccc(Cn2c(C)c(C(=O)NCc3cccc(C(F)(F)F)c3)sc2=O)cc1	HT1080 IDH1KD tx inconclusive, KB-3-1 cytotox 23.1µM, KB-V1 MDR tox 14.6µM, HT1080NT lethal inconclusive (no result: MCF10A rerep, SW480 rerep)
CCn1c(CNc2ccc(OC)cc2)nnc1SCC(=O)N1CCCc2ccccc21	none
CC(=O)c1c(C)[nH]c(C(=O)Nc2ccc(N3CCCCCC3)cc2)c1C	none (no result: MCF10A rerep, SW480 rerep)
CN(C)CCNc1ncnc2c1sc1nc(N3CCCC3)c3c(c12)CC(C)(C)OC3	HT1080 IDH1KD tx 21µM, MCF10A rerep inconclusive, SW480 rerep inconclusive, KB-V1 MDR tox inconclusive, HT1080NT lethal inconclusive
CCOc1ccc(NC(=O)c2oc3ccccc3c2NC(=O)C(C)(C)C)cc1	none (no result: HT1080 IDH1KD tx, MCF10A rerep, SW480 rerep, HT1080NT lethal)
O=C(CCCc1ccccn1)c1ccc(-c2ccccc2)cc1	MCF10A rerep inconclusive
CCOC(=O)Nc1ccc2c(c1)N(C(=O)N1CCN(C)CC1)c1ccccc1CC2	HT1080 IDH1KD tx inconclusive, HT1080NT lethal inconclusive
O=C(O)C1=C[C@@H](c2ccc(C(F)(F)F)cc2)C[C@@H](OCc2ccc(CO)cc2)O1	KB-V1 MDR tox 18.4µM
CCOC(=O)Cc1nn(C(C)C)c(=O)c2ccccc12	KB-V1 MDR tox inconclusive
CCCCCCCCNc1ccccc1S(=O)(=O)NCc1ccccc1	HT1080 IDH1KD tx inconclusive, MCF10A rerep 5.2µM, HT1080NT lethal inconclusive
O=C(N/N=C/c1cccs1)c1n[nH]c2c1CCCC2	HT1080 IDH1KD tx 15µM, MCF10A rerep inconclusive, KB-3-1 cytotox inconclusive, SW480 rerep inconclusive, KB-V1 MDR tox inconclusive, HT1080NT lethal 21µM
Nc1nnc(SCC(=O)OCc2ccccc2)s1	none
Fc1ccc(-c2cc3nc(-c4ccccc4)cc(N4CCOCC4)n3n2)cc1	MCF10A rerep inconclusive, SW480 rerep inconclusive
CCOc1ccc(OCCC(=O)N2CCN(S(=O)(=O)c3ccc(F)cc3)CC2)cc1	SW480 rerep inconclusive
Cc1cc(NS(=O)(=O)c2ccc(NC(=O)CN3C(=O)NC(C)(c4ccccc4)C3=O)cc2)nc(C)n1 (stereo unspecified)	none
CCNC(=S)N(Cc1ccco1)Cc1cc2cc(OCC)ccc2[nH]c1=O	MCF10A rerep inconclusive, KB-V1 MDR tox inconclusive
Cn1c(=O)c2c(nc(SCCN3CCCCC3)n2C)n(C)c1=O	none
Cc1ccc(-c2cc3nc(-c4ccccc4)cc(N4CCC5(CC4)OCCO5)n3n2)cc1	MCF10A rerep inconclusive, SW480 rerep 18.4µM
